Results on 13 compounds are retold here after PubChem BioAssay (NCI).

Structures are written as SMILES. The panel holds about 83,000 compounds, 20% with a hit somewhere; the sample as a whole holds those more often.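 Cells were grown in 96-well plates and exposed to the test compound at a single concentration for 48 hours; results are reported as percent growth, with values below 10 considered active.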 A number with no mark means an inactive call. The source made the active and inactive calls.

Test in all cases: NCI-60 one-dose screen, 48 h (100 = growth as untreated, 0 = no growth, -100 = all killed)
Common to all, as to conditions: 10 µM unless noted

In assay [1] the test system is NCI-H23 lung.
The subject of assay [2] is NCI-H226 lung.
The subject of assay [3] is NCI-H322M lung.
Assay [4] deals with HOP-62 NSCLC.
In assay [5] the test system is NCI-H460 lung.
The subject of assay [6] is HOP-92 NSCLC.
In assay [7] the test system is NCI-H522 lung.
Assay [8] concerns A549/ATCC NSCLC.
Assay [9] deals with 786-0 renal.
Assay [10] has as its system COLO 205 colon.

Turning to `NS(=O)(=O)c1ccc(CCN2C(=O)C=CC2=O)cc1`, the growth was 94.6% in assay [1]; 101% in assay [2]; 97.3% in assay [3]; 97.1% in assay [4]; 115% in assay [5]; 108% in assay [6]. The growth in assay [7] was 84.6%; in [8], 104%; in assay [9] it was 106%; in assay [10] it was 123%.

Take `O=C(N/N=C/c1cc2ccccc2n2nnnc12)Nc1ccccc1`: the growth in [1] is 100%; in [2], 103%; in [3], 105%; in assay [4], 100%; in assay [5], 105%; in assay [6], 105%. In addition, the growth in [7] is 93.6%; in assay [8], 97.7%; in [9], 91.5%; in assay [10] it was 108%.

Turning to `Cc1cnc(C(=O)Nc2nc3ccc(S(=O)(=O)Nc4ccc(C5(C(F)(F)F)CC5)cc4)cc3[nH]2)cn1`, the growth is 33.9% in assay [1]; 13.2% in [2]; 33.9% in [3]; 21.1% in assay [4]; 0.982% (active) in assay [5]; 32.8% in assay [6]. Besides, the growth in [7] was 16%; in assay [8], 23.7%; in assay [9] it was 26.2%; in assay [10] it was -1.76% (active).

As to `COc1cc(/C=C\c2cc(OC)c(OC)c(OC)c2)cc(NC(=O)/C=C/c2cc(OC)c(OC)c(OC)c2)c1OC`, the growth in [1] is 27.8%; in [2] it was 66.6%; in assay [3] it was 66.8%; in assay [4], 63.7%; in [5], 55.7%; in [6], 45%. Further, the growth in [7] was 23.3%; in [8], 60.8%; in assay [9], 51.6%; in [10], 38.2%.

As for `O=C1Nc2ccccc2/C1=C\c1c(-c2ccccc2)nc2ccccn12`, the growth in assay [1] is 8.45% (active); in assay [2], 57.6%; in assay [3], 70.1%; in assay [4], 41.3%; in assay [5], 24.3%; in [6], 66.6%. Also, the growth was 22.3% in [7], 47.1% in assay [8], 58.7% in [9] and 31% in [10].

With `CC(=O)[C@@H]1CC[C@]2(CO)CC[C@]3(C)[C@H](CC[C@@H]4[C@@]5(C)CCCNC(C)(C)[C@@H]5CC[C@]43C)[C@@H]12`, the growth in assay [1] was 94.6%; in assay [2], 107%; in assay [3], 88.8%; in assay [4], 111%; in assay [5], 100%; in assay [6] it was 88.7%. Further, the growth is 91.6% in [7], 112% in [8], 93.6% in assay [9] and 106% in assay [10].

For the compound `N/C(=N\C(N)=N\c1nc2ccccc2s1)c1ccnc(Br)c1`, the growth is 44.5% in assay [1]; 60.1% in assay [2]; 97.4% in assay [3]; 29.8% in assay [4]; 16.4% in assay [5]; 47% in [6]. Moreover, the growth in [7] was 9.9% (active); in [8] it was 61.3%; in assay [9], 32.2%; in assay [10], 21.4%.

`CC(=O)N1c2ccccc2NC2=C(C(=O)NC2(C)C)C1c1ccco1` (stereo not given): the growth in assay [1] was 91.2%; in assay [2], 96.8%; in assay [3], 94.9%; in [4] it was 112%; in assay [5], 98.4%; in assay [6], 67.2%. In addition, the growth in assay [7] is 75.7%; in assay [8] it was 96.5%; in assay [9] it was 93.9%; in assay [10] it was 77.7%.

On to `CCCCCCNC(=O)Oc1ccc(/C(=C(\C)c2ccccc2)c2ccc(OCCN3CCCCC3)cc2)cc1`, for which the growth is 68.7% in [1]; 93.8% in assay [2]; 80.5% in [3]; 75.4% in [4]; 41% in assay [5]; 64.1% in assay [6]. Moreover, the growth in assay [7] is 71.8%; in [8], 64.4%; in assay [9], 16.3%; in assay [10] it was 5.73% (active).

`Oc1cccc(CCc2ccc(Oc3cc(CCc4cccc(O)c4)cc(O)c3O)cc2)c1`: the growth in [1] was 89%; in assay [2], 84.4%; in assay [3] it was 81.8%; in assay [4], 92.5%; in assay [5] it was 66.4%; in assay [6] it was 53.5%. Also, the growth in assay [7] was -8.62% (active); in assay [8] it was 83%; in assay [9], 92.8%; in assay [10], 111%.

For the compound `CCCCCN1C=C/C(=C\C(=O)n2ccc3ccccc32)c2ccccc21`, the growth is 77% in assay [1]; 70.3% in [2]; 87.7% in [3]; 81.9% in [4]; 91% in [5]; 83.3% in assay [6]. Further, the growth in [7] is 77%; in assay [8], 89.4%; in assay [9] it was 94.8%; in assay [10] it was 89.4%.

For `O=C(Nc1ccccc1)Nc1ccc2cc3ccc(NC(=O)Nc4ccccc4)cc3nc2c1`, the growth in assay [1] was 23.7%; in [2] it was 91%; in [3] it was 61.6%; in assay [4], 46.1%; in [5] it was 92.6%; in [6] it was 87.6%. For the same compound, the growth in [7] was -4.64% (active); in assay [8], 101%; in [9], 25.7%; in assay [10], 3.12% (active).

For the compound `C=C(C)[C@@H]1CC[C@]2(CN)CC[C@]3(C)[C@H](CC[C@@H]4[C@@]5(C)CCCNC(C)(C)[C@@H]5CC[C@]43C)[C@@H]12`, the growth was 10.5% in [1]; 53.9% in assay [2]; -42.7% (active) in assay [3]; 21.2% in [4]; -78.3% (active) in [5]; -29.4% (active) in assay [6]. The growth in [7] is -31% (active); in assay [8], -68.4% (active); in assay [9], -97.2% (active); in [10] it was -71.2% (active).
